FEN1 inh-1 – human FEN1 inhibition. Potency, µM (highest dose often 114 µM), usual class: inhibitors. Recombinant FEN1 flap cleavage, fluorescence, 15 min. 390,000 compounds, 0.35% hits; note: nearly all actives have a fitted effect of over 65% in size
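Potency values derive from four-parameter Hill fits of normalized qHTS data. The reaction used 10 nM FEN1 preincubated 15 min at room temperature with compound, then 50 nM DNA substrate, read at 0 and 15 min.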
Pol eta inh-1 – DNA polymerase eta (human) inhibition. Q9Y253. AID 588591. recombinant Pol eta, fluorescent DNA replication assay. 390,000 compounds, 1.2% hits. Potency, µM (doses to about 114 µM), most hits filed as inhibitors
Target sequence (Q9Y253 whole entry, looked up): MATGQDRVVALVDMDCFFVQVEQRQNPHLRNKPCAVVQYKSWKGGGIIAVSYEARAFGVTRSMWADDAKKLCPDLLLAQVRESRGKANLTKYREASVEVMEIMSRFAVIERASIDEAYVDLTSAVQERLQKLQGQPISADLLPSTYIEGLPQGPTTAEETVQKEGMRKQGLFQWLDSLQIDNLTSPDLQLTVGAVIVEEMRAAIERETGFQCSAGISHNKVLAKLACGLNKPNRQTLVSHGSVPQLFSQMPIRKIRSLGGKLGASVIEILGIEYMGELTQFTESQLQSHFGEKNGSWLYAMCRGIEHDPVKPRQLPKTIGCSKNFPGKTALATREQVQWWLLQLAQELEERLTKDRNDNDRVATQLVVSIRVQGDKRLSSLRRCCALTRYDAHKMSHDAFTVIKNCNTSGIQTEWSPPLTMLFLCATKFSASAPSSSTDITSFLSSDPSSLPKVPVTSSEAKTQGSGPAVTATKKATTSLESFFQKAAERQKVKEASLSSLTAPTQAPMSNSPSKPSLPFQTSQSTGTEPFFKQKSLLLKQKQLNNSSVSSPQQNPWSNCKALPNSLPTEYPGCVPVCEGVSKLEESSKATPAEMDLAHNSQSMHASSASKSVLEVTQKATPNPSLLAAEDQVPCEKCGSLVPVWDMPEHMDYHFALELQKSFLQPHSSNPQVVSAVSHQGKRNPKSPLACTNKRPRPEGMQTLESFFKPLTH
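Fluorescent replication assay: 50 nM final substrate added after a 15 min room-temperature compound preincubation with 10 nM enzyme. Signal taken at 0 min and again at 10 min.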
WRN helicase inh-1 – WRN helicase (human) inhibition. Q14191. 360,000 compounds, 0.46% hits. WRN helicase unwinding, fluorescent forked duplex, kinetic. Potency, µM (doses to about 114 µM), hits mostly inhibitors; note: nearly all actives have a fitted effect of over 55% in size
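Enzyme (20 nM final) and test compound sit together 15 min at room temperature before substrate addition. Substrate is a single-forked duplex oligonucleotide (100 nM) labelled with fluorophore and quencher, with 2 mM ATP; helicase unwinding raises red fluorescence, read kinetically.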
Pol beta inh-1 – DNA polymerase beta (human) inhibition; 340,000 compounds, 1.3% hits; Pol beta primer extension/strand displacement, fluorescence kinetic; Potency, µM (top dose mostly 114 µM), hits mostly inhibitors; AID 485314
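Pol beta (10 nM) and compounds were preincubated 15 min at room temperature, then 50 nM substrate (final) started primer extension/strand displacement. Reads were taken at 0 and 10 min; concentration-response data were fitted to a four-parameter Hill equation.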
POLI inh – DNA polymerase iota (human) inhibition | Q9UNA4 | Pol iota fluorescent replication assay, 10 min | Potency, µM (doses to about 115 µM), most hits filed as inhibitors | 390,000 compounds, 1% hits | AID 588590
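Fluorescent replication assay read twice, at 0 min and 10 min after adding 50 nM (final) substrate. Enzyme (10 nM) and compounds were first incubated 15 min at room temperature; enzyme-free buffer wells were negative controls.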
Pol kappa inh-1 – blocks human DNA polymerase kappa activity; Q9UBT6; purified Pol kappa, fluorescent DNA synthesis assay, 10 min; Potency, µM (series often up to 107 µM), usual class: inhibitors; 400,000 compounds, 0.53% hits; AID 588579
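Kinetic fluorescence screen: compound preincubated 15 min RT with 10 nM enzyme; 50 nM substrate (final) initiates; reads at 0/10 min.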
Pol beta inh-2 – Inhibitors of human DNA polymerase beta, hit validation; Pol beta primer extension/strand displacement, fluorescence kinetic; 250 compounds, 87% hits; AID 540280; shares compounds with Pol beta inh-1; Potency, µM, hits mostly inhibitors; calls by dose curve
Klenow inh – Klenow polymerase inhibition, pol beta selectivity check; shares compounds with Pol beta inh-1; Klenow exo- polymerase counter-screen, fluorescent DNA substrate; activity change, negative = inhibition, % at 57.1 µM; 250 tested, under 10 active; AID 540300
HIV RT inh – counter-screen for DNA polymerase beta inhibitors: HIV-1 RT inhibition. shares compounds with Pol beta inh-1. HIV-1 RT polymerase activity, counter-screen. 250 tested, under 10 active. activity % (negative = inhibition, positive = activation), % at 57.1 µM
POLB valid – DNA polymerase beta inhibition, radiolabeled validation. shares compounds with Pol beta inh-1. inhibition, % at 10 µM. 110 compounds, 91% hits. radiolabeled primer extension gel assay, phosphorimager;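 active = inhibition at 10 µM of 30% or more; inconclusive = no clear call, values can overlap the other calls; inactive = inhibition at 10 µM under 30%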
POLI cherry-pick – Confirm cherry-picked inhibitors of human polymerase iota; shares compounds with Pol kappa inh-1; Pol iota primer extension, TAMRA/BHQ fluorescence; Potency, µM, actives largely listed as inhibitors; 1,500 compounds, 77% hits
Pol kappa inh-2 – Pol kappa (human) inhibition, cherry-pick confirmation; shares compounds with Pol eta inh-1; purified Pol-kappa, fluorescent strand-displacement substrate; Potency, µM, most hits filed as inhibitors; 920 compounds, 76% hits
Pol eta inh-2 – Pol eta (human) inhibition, cherry-pick confirmation | shares compounds with Pol eta inh-1 | Pol eta primer extension, TAMRA/BHQ fluorescence, 10 min | Potency, µM, hits mostly inhibitors | 2,600 compounds, 64% hits | AID 720502
FEN1 inh-2 – FEN1 inhibition, cherry-pick retest; Potency, µM, hits mostly inhibitors; FEN1 flap cleavage, TAMRA/BHQ2 fluorogenic DNA substrate; AID 720498; shares compounds with FEN1 inh-1; 880 compounds, 79% hits; note: nearly all actives have a fitted effect of over 60% in size
WRN helicase inh-2 – WRN helicase inhibition, cherry-pick retest; shares compounds with WRN helicase inh-1; WRN helicase DNA unwinding, fluorescence kinetic; Potency, µM (series often up to 57.1 µM), most hits filed as inhibitors; 610 compounds, 63% hits; note: nearly all actives have a fitted effect of over 65% in size
TO displacement – DNA binding via thiazole orange displacement. Potency, µM (titrated, usually from 57.1 µM), most hits filed as inhibitors. shares compounds with WRN helicase inh-1. thiazole orange DNA binding displacement, fluorescence. 610 compounds, 10% hits;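 note: drop in dye fluorescence marks compound binding to DNA; nearly all actives have a fitted effect of over 60% in size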
BLM helicase inh – BLM helicase inhibition, WRN selectivity check. shares compounds with WRN helicase inh-1. Recombinant BLM helicase DNA unwinding, red fluorescence. Potency, µM (highest dose often 57.1 µM), most hits filed as inhibitors. 610 compounds, 60% hits. AID 720503; note: nearly all actives have a fitted effect of over 60% in size
Of the large screens only hits and unclear results are named; the others gave an inactive call (follow-up assays come after a bar, where shown). In the library only some 2.4% were active in any assay of this set; here they are far more common. Unless noted, calls come from the whole dose curve; as a rule, active = well fitted curve in the direction sought with a large enough effect; inconclusive = small, poorly fitted or top-dose-only effect, or another doubt; inactive = no such curve, though single readings can be large; an effect the other way counts as inactive or inconclusive.

Cc1c2cnn(CC(=O)Nc3c(F)c(F)cc(F)c3F)c(=O)c2c(C)n1Cc1ccccc1F	FEN1 inh-1 79µM, Pol eta inh-1 40µM, WRN helicase inh-1 inconclusive, Pol beta inh-1 6.3µM, POLI inh 18µM, Pol kappa inh-1 45µM | Pol beta inh-2 6.3 | Klenow inh inactive | HIV RT inh inactive | POLI cherry-pick 30 | Pol eta inh-2 60 | WRN helicase inh-2 19µM | TO displacement inactive | BLM helicase inh 3.8µM
COC1CC2CCC(C)[C@](O)(O2)C(=O)C(=O)N2CCCCC2C(=O)OC(C(C)CC2CCC(O)C(OC)C2)CC(=O)C(C)/C=C(/C)C(O)C(OC)C(=O)C(C)CC(C)C=CC=C/C=C\1C (stereo partly drawn)	none (no result: FEN1 inh-1, Pol eta inh-1, WRN helicase inh-1, Pol beta inh-1, POLI inh)
CCn1c(CSc2nc3ccccc3s2)nnc1SCC(=O)c1ccc(O)c(O)c1	Pol eta inh-1 inconclusive, WRN helicase inh-1 inconclusive, Pol beta inh-1 4.5µM, POLI inh 35µM, Pol kappa inh-1 inconclusive | Pol beta inh-2 2 | Klenow inh inactive | HIV RT inh inconclusive | POLI cherry-pick 38 | Pol eta inh-2 inconclusive | WRN helicase inh-2 1.4µM | TO displacement 27µM | BLM helicase inh inconclusive
O=S(=O)(Nc1nccs1)c1ccc(Nc2nnc(-c3ccccc3)c3ccccc23)cc1	FEN1 inh-1 89µM, Pol eta inh-1 inconclusive, WRN helicase inh-1 inconclusive, Pol beta inh-1 14µM, POLI inh inconclusive | Pol beta inh-2 35 | Klenow inh inactive | HIV RT inh inactive | FEN1 inh-2 inconclusive
CCCCCc1ccc(C)cc1O	none (no result: FEN1 inh-1, Pol eta inh-1, WRN helicase inh-1, Pol beta inh-1, POLI inh)
CCn1c(=O)sc2cc(NS(=O)(=O)c3ccc(F)c(C)c3)ccc21	none (no result: WRN helicase inh-1)
COc1cc(C(=S)N2CCN(c3ccccc3Cl)CC2)cc(O)c1O	FEN1 inh-1 inconclusive, Pol eta inh-1 20µM, WRN helicase inh-1 inconclusive, Pol beta inh-1 10µM, POLI inh inconclusive, Pol kappa inh-1 71µM | Pol beta inh-2 2.5 | Klenow inh inactive | HIV RT inh inactive | Pol eta inh-2 76 | FEN1 inh-2 15
Cc1c(O)c2ccccc2n(-c2ccccc2)c1=O	none (no result: Pol beta inh-1)
Cc1nc(C)c(C(=O)Nc2nc3c(C)cccc3s2)o1	FEN1 inh-1 inconclusive, Pol eta inh-1 25µM, WRN helicase inh-1 inconclusive, Pol beta inh-1 18µM, POLI inh inconclusive, Pol kappa inh-1 40µM | Pol beta inh-2 32 | Klenow inh inactive | HIV RT inh inactive | POLI cherry-pick inconclusive | Pol eta inh-2 48
COC(=O)c1c(NC(=O)COC(=O)c2ccc(NC(=O)CC#N)cc2)sc2c1CCCCC2	FEN1 inh-1 inconclusive, Pol eta inh-1 28µM, WRN helicase inh-1 56µM, Pol beta inh-1 8.9µM, POLI inh 14µM, Pol kappa inh-1 50µM | Pol beta inh-2 6.3 | Klenow inh inactive | HIV RT inh inactive | POLI cherry-pick 24 | Pol kappa inh-2 17 | Pol eta inh-2 30
Cc1nc2cnc(N(C)C)nc2n(CCC#N)c1=O	none (no result: FEN1 inh-1, Pol eta inh-1, WRN helicase inh-1, Pol beta inh-1, POLI inh)
CN(C)c1ccc(C=Nc2ccc(/C=C3\C=Cc4ccccc43)cc2)cc1	none (no result: Pol eta inh-1, WRN helicase inh-1, Pol beta inh-1)
N#Cc1nc(COc2ccc(-c3ccccc3)cc2)oc1N1CCC(C(N)=O)CC1	none (no result: Pol eta inh-1, WRN helicase inh-1, Pol beta inh-1)
Cc1ccc(-c2nc3ccccc3[nH]2)cn1	none
COc1ccccc1/C=c1\sc2nc(-c3ccco3)nn2c1=O	FEN1 inh-1 50µM, Pol eta inh-1 8.9µM, WRN helicase inh-1 40µM, Pol beta inh-1 10µM, POLI inh 18µM, Pol kappa inh-1 32µM | Pol beta inh-2 28 | Klenow inh inactive | HIV RT inh inactive | POLB valid 95 | POLI cherry-pick 42 | Pol eta inh-2 19 | FEN1 inh-2 inconclusive
CC(=O)OCON[N+]([O-])=NC1CCCCC1	none (no result: Pol eta inh-1, WRN helicase inh-1, Pol beta inh-1)
CCn1c(C)c(C2=CCN(S(=O)(=O)c3ccccc3)CC2)c2ccccc21	none
CN(CCC#N)C(=O)COC(=O)c1c2c(nc3ccccc13)/C(=C/c1ccco1)CC2	FEN1 inh-1 50µM, Pol eta inh-1 6.3µM, WRN helicase inh-1 inconclusive, Pol beta inh-1 8.9µM, POLI inh 3.2µM, Pol kappa inh-1 20µM | Pol beta inh-2 22 | Klenow inh inactive | HIV RT inh inactive | POLI cherry-pick 30 | Pol eta inh-2 54 | FEN1 inh-2 67
O=C(O)c1cccc(O)c1O	none (no result: Pol beta inh-1)
